# From PubChem BioAssay (NCI)
# This is part of a sample that, as a whole, favours compounds with a hit. Of some 79,000 tested, about 15% had one in any assay. Unmarked numbers belong to inactive results. Calls of active or inactive are those of the source. No stated cut-off is given here; in the data, active means growth inhibition above about 70%; inactive means the rest.
# Columns and labels:
# [1] = NCI Yeast Anticancer Drug Screen. Data for the rad50 strain (AID 155);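 further: 0% = growth of vehicle-only cultures of the same strain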; conditions: S. cerevisiae rad50 strain growth inhibition, active compounds read high
# How it was run: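 Compounds were tested on a yeast strain with an engineered DNA damage repair alteration; the reported value is growth inhibition normalised to vehicle treatment.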
# [2] = NCI Yeast Anticancer Drug Screen. Data for the mec2-1 strain (AID 157); conditions: S. cerevisiae mec2-1 strain, active compounds read high
# How it was run: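 Growth inhibition is read against vehicle-treated controls after compound exposure of the mec2-1 yeast strain, which is defective in DNA damage repair or cell cycle control.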
# [3] = NCI Yeast Anticancer Drug Screen. Data for the sgs1 mgt1 strain (AID 161);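 further: 0% = growth of cultures given vehicle only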; conditions: S. cerevisiae sgs1 mgt1 strain, active compounds read high
# How it was run: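 Compounds are added to genetically altered yeast, and growth is compared with cultures given vehicle alone to give percent inhibition.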
# [4] = NCI Yeast Anticancer Drug Screen. Data for the cln2 rad14 strain (AID 165);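 further: 0% = growth equal to vehicle treated cultures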; conditions: S. cerevisiae cln2 rad14 strain, active compounds read high
# How it was run: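 Growth inhibition, relative to vehicle-treated controls, is the read-out. The test organism is a yeast strain with defined genetic alterations, cln2 rad14.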
# [5] = NCI Yeast Anticancer Drug Screen. Data for the bub3 strain (AID 167); conditions: S. cerevisiae bub3 mutant strain, active compounds read high
# How it was run: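 Growth of a checkpoint-deficient yeast mutant is measured after compound exposure. Values represent inhibition relative to vehicle.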
# [6] = NCI Yeast Anticancer Drug Screen. Data for the mlh1 rad18 strain (AID 175); conditions: S. cerevisiae mlh1 rad18 strain growth inhibition, active compounds read high
# How it was run: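 Cells of a genetically altered yeast strain, deficient in DNA damage repair, were treated with compound. Their growth was then compared with that of vehicle-treated cultures to give inhibition.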
# [7] = at 5.0 µM (retest, dose inferred, filed as 0.5)
# [8] = at 50.0 µM (retest, dose inferred, filed as 5.0)
Structure (SMILES),"growth inhibition [1, 7] [%]","growth inhibition [1, 8]",growth inhibition ([1]; at 50.0 µM),"growth inhibition [2, 7] [%]","growth inhibition [2, 8]",growth inhibition ([2]; at 50.0 µM),"growth inhibition [3, 7] [%]","growth inhibition [3, 8]",growth inhibition ([3]; at 50.0 µM),"growth inhibition [4, 7] [%]","growth inhibition [4, 8]",growth inhibition ([4]; at 50.0 µM),"growth inhibition [5, 7] [%]","growth inhibition [5, 8]",growth inhibition ([5]; at 50.0 µM),"growth inhibition [6, 7] [%]","growth inhibition [6, 8]",growth inhibition ([6]; at 50.0 µM)
Cc1cc2oc3c(ccc(=O)n3C)c(=O)c2c(C)c1Cl,9,38%,53.7%,10,23%,29.4%,22,21%,54.8%,20,13%,25.9%,18,10%,30.2%,11,48%,17.9%
CCOC(=O)C(=O)Nc1nc2c(s1)C(=O)c1ccccc1C2=O,14,96% (active),98.5% (active),18,98% (active),95.8% (active),14,99% (active),96.9% (active),-3,89% (active),90% (active),46,96% (active),98.5% (active),17,94% (active),96.3% (active)
CCOC(=O)C(=O)C1CCCCC1=O (stereo not drawn),9,95% (active),98.5% (active),6,98% (active),98.8% (active),5,92% (active),98.8% (active),21,98% (active),98.8% (active),6,98% (active),97% (active),11,98% (active),98.8% (active)
COc1ccc(-c2noc(=O)c3ccccc23)cc1,11,6%,-5.8%,5,4%,-1.1%,6,4%,3.4%,4,3%,64.2%,-3,-2%,9.65%,-1,1%,1.35%
O=C1OCCCN1/N=C/c1ccc([N+](=O)[O-])o1,16,59%,82% (active),4,31%,55%,10,65%,84.8% (active),2,32%,42.3%,8,62%,52.3%,24,78% (active),89.2% (active)
O=[N+]([O-])c1cc(C(F)(F)F)cc([N+](=O)[O-])c1N1CCCC(n2cccc2)C1 (stereo not drawn),-11,21%,34.6%,-6,19%,45.8%,-4,26%,58.3%,7,28%,34.1%,-9,55%,71.2% (active),1,33%,47.9%
